VACV Venus inh = qHTS for Stage-Specific Inhibitors of Vaccinia Orthopoxvirus: Venus Reporter Primary qHTS; 330,000 compounds, 0.46% hits; Potency, µM (titrated, usually from 36.5 µM), inactives show at the top dose activity change, negative = inhibition, actives largely listed as inhibitors; Vaccinia virus Venus reporter expression, fluorescence; calls by dose curve; tested in A549 cells; further: potency means the concentration at half of the fitted maximal effect; nearly all actives have a fitted effect of over 30% in size
HCV inh = qHTS Assay for Inhibitors of Hepatitis C Virus (HCV) | 340,000 compounds, 3.4% hits | AID 651820, 2012 | Huh7.5.1 HCVcc-Cre infection, luciferase reporter, 44 h | Potency, µM (highest dose often 41.8 µM), without a hit: top-dose activity change, negative = inhibition, hits mostly inhibitors; active means well fitted inhibition curve with a large enough effect; inconclusive means small, poorly fitted or top-dose-only effect, or another doubt; inactive means no such curve, though single readings can be large or run the other way; further: potency means the concentration at half of the fitted maximal effect
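Cells (1,000/well) were plated 4 h before compound, then infected with HCVcc-Cre virus (~0.5 moi). After 44 h further culture, infection was read as luciferase luminescence following a 15 min substrate incubation at room temperature.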
HCMV antiviral = qHTS Assay for inhibitors of the human cytomegalovirus (HCMV); 410,000 compounds, 4.5% hits; activity change, negative = inhibition, % at 57.5 µM; HFF cells, HCMV-luciferase reporter, 72 h; active compounds read low; in the data active means activity change below about -60%; inconclusive means no clear call, values can overlap the other calls; inactive means above about -39%
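After 16 h attachment at 37C, HFF cells received test compound and HCMV-luciferase (1 PFU/cell); reporter luminescence read 72 h later, data normalized against buffer-only and known inhibitor Salinomycin.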
FMDV antiviral = High Throughput Screening for Foot and Mouth Disease Virus Antivirals; AID 1159524, 2015; 410,000 compounds, 1.2% hits; Potency, µM (top dose mostly 57.9 µM), for inactives: at the highest dose activity change, negative = inhibition, most hits filed as inhibitors; FMDV antiviral cell-based qHTS; calls by dose curve; tested in HEK293T cells; further: read-out not given here; potency means the concentration at half of the fitted maximal effect; nearly all actives have a fitted effect of over 45% in size
VACV mCherry inh = qHTS for Stage-Specific Inhibitors of Vaccinia Orthopoxvirus: mCherry Reporter Primary qHTS; Vaccinia virus mCherry reporter infection, fluorescence; Potency, µM (highest dose often 36.5 µM), inactives show at the top dose activity change, negative = inhibition, actives largely listed as inhibitors; 310,000 compounds, 0.63% hits; calls by dose curve; tested in A549 cells; further: potency means the concentration at half of the fitted maximal effect; nearly all actives have a fitted effect of over 35% in size
The depositor's hits bear a star. Most compounds without a hit are left out; they make up all but 7.3% or so of the library. On the % scale 0 is the no-effect control and ±100 the full control effect.

Screening COc1cccc(N2CCN(c3ncnc4c3cnn4-c3ccc(C)cc3C)CC2)c1 returned VACV Venus inh inconclusive, HCV inh 3.5µM*, HCMV antiviral -97*, FMDV antiviral 4µM* and VACV mCherry inh 14µM*.
For CCSc1nnc2n(-c3ccc(OC)cc3)c(=O)c3c4c(sc3n12)CCCC4 the results were VACV Venus inh -5%, HCV inh -4%, HCMV antiviral -85*, FMDV antiviral -29% and VACV mCherry inh -19%.
Cc1nc2ccc(NS(=O)(=O)c3ccc(C)c(C)c3)cc2s1 was read as VACV Venus inh inconclusive, HCV inh inconclusive, HCMV antiviral -88*, FMDV antiviral -1% and VACV mCherry inh -8%.
For O=C(CN1C2=NCCCN2c2ccccc21)c1ccc([N+](=O)[O-])cc1 the results were HCV inh 11µM*, HCMV antiviral -66* and FMDV antiviral -4%.
Screening CN(C)S(=O)(=O)N1CCC(Oc2cccc(C(=O)N3CCCCCCC3)c2)CC1 returned VACV Venus inh -18%, HCV inh inconclusive, FMDV antiviral inconclusive and VACV mCherry inh -19%.
For COc1ccccc1NS(=O)(=O)c1cc([N+](=O)[O-])ccc1N/N=C/c1c[nH]c2ccccc12 the results were HCV inh 16µM*, HCMV antiviral -31 and FMDV antiviral 4%.
CCCCCn1c(=O)[nH]c2cc(C(=O)Nc3ccc(F)c(F)c3)ccc2c1=O was read as VACV Venus inh 2%, HCMV antiviral -31, FMDV antiviral -23% and VACV mCherry inh -5%.
`Cc1c(C(=O)c2ccc(F)cc2)c2ccccn2c1CCc1ccccn1` gave VACV Venus inh -26%, HCV inh inconclusive, HCMV antiviral -16, FMDV antiviral 40µM* and VACV mCherry inh inactive.
`CN(C)c1ccc(/C=N/NC(N)=S)cc1[N+](=O)[O-]` gave VACV Venus inh 4µM*, HCV inh 9%, HCMV antiviral 12, FMDV antiviral 28% and VACV mCherry inh 3.5µM*.
For CCCNC(=O)Cn1cccc1C(=O)c1ccccc1 the results were VACV Venus inh 0%, HCV inh 18%, HCMV antiviral -21, FMDV antiviral 6% and VACV mCherry inh -8%.
For CC(C)Cn1c(N)c(C(=O)COC(=O)Cc2cccs2)c(=O)n(C)c1=O the results were VACV Venus inh -8%, HCV inh 3%, HCMV antiviral -8, FMDV antiviral inconclusive and VACV mCherry inh -17%.
For Cc1ccc(-c2c[n+](CC(=O)N3c4ccccc4Sc4ccccc43)c3n2CCC3)cc1 the results were VACV Venus inh -26%, HCV inh 7%, HCMV antiviral -87*, FMDV antiviral inconclusive and VACV mCherry inh -7%.
Cc1ccc2[nH]nc(C(=O)N3CCOc4ccc(CN5CCc6sccc6C5)cc4C3)c2c1 was read as VACV Venus inh -20%, FMDV antiviral -21% and VACV mCherry inh 13µM*.
`CC1=CC(=C(C#N)c2nc3ccccc3s2)C=C(C)N1CC1CCCO1` (configuration not stated) gave VACV Venus inh -25%, HCV inh 11µM*, HCMV antiviral 38, FMDV antiviral 10% and VACV mCherry inh -23%.
Screening COc1ccc(NC(=O)C2Cc3c(-c4ccc5c(c4)OCO5)ccnc3O2)cc1OC (configuration not stated) returned VACV Venus inh inconclusive, HCMV antiviral -90*, FMDV antiviral 11µM* and VACV mCherry inh -20%.
`Cc1ccc(-c2nc(C(=O)NCCCN(C)C)cc3c2[nH]c2ccccc23)cc1` gave VACV Venus inh inconclusive, HCV inh 11µM*, HCMV antiviral -98*, FMDV antiviral inconclusive and VACV mCherry inh inconclusive.
Screening O=C(O)c1cc(Cl)n[nH]c1=O returned VACV Venus inh 6%, HCMV antiviral 32, FMDV antiviral -5% and VACV mCherry inh inactive.
For COc1ccc(CNc2nccs2)cc1OC the results were VACV Venus inh -10%, HCV inh -19%, HCMV antiviral 8, FMDV antiviral -11% and VACV mCherry inh inactive.
Cc1ccc(S(=O)(=O)CC(O)COc2ccc(C#N)cc2)cc1 (configuration not stated) was read as VACV Venus inh -5%, HCV inh 12%, HCMV antiviral -70*, FMDV antiviral -8% and VACV mCherry inh -17%.

Source: PubChem
